Results filed as inconclusive are left out. A call without a number means that no potency is given here. Active and inactive are the calls of the source. Calls come from the whole dose curve; as a rule, active = well fitted curve in the direction sought with a large enough effect; inconclusive = small, poorly fitted or top-dose-only effect, or another doubt; inactive = no such curve, though single readings can be large; an effect the other way counts as inactive or inconclusive.
Legend:
[1] = biological target: Aldehyde dehydrogenase, mitochondrial (Homo sapiens) (UniProt P05091); assay: qHTS for Inhibitors of the Aldehyde Dehydrogenase Family (ALDH2) Primary screen (AID 2061308); settings: ALDH2 enzyme inhibition qHTS, 1536-well; series mostly up to 56 µM; note: nearly all actives have a fitted effect of over 55% in size
[2] = biological target: Retinaldehyde dehydrogenase 3 (Homo sapiens) (UniProt P47895); assay: qHTS for Inhibitors of the Aldehyde Dehydrogenase Family (ALDH1A3) Primary screen (AID 2061315); settings: ALDH inhibition qHTS; series mostly up to 56 µM

For `Cc1noc(C)c1-c1ccc2ncnc(NC(C)c3ccco3)c2c1` (stereo not drawn), which Potency [1] is on record?
The Potency was “inactive”.

What about the Potency [2] of the same compound?
The Potency was “inactive”.

Which results are given for `COc1cccc(CN2C(=O)c3ccccc3NC2c2ccc(OC)c(COc3c(C)cc(NC(C)=O)cc3C)c2)c1` (stereo not drawn)?
Potency [1]: inactive; Potency [2]: inactive

Which results are given for `Cc1cc(C)nc(NC(=S)N2CCN(c3nccc4occc34)CC2)c1`?
Potency [1]: inactive; Potency [2]: inactive

With `Cc1ccc(-c2ccc(=O)n(CC(=O)NCc3ncc[nH]3)n2)cc1` as the compound, how does the Potency [1] read?
The Potency was “inactive”.

What about the Potency [2] of the same compound?
Its Potency is “inactive”.

For `COc1ccc(-c2ccc3ncnc(N(C)Cc4csc(C)n4)c3c2)cc1OC`, which Potency [1] is on record?
Its Potency is “inactive”.

And the Potency [2]?
The Potency was “inactive”.

With `COc1ccc(S(=O)(=O)Nc2cnccc2C(=O)Nc2nc(-c3ccccc3)cs2)cc1` as the compound, how does the Potency [1] read?
Its Potency is “inactive”.

What about the Potency [2] of the same compound?
The Potency was “inactive”.

With `Cc1ccnc(NC(=S)N2CCc3ccccc3C2)c1` as the compound, how does the Potency [1] read?
The Potency was “inactive”.

And the Potency [2]?
Its Potency is “inactive”.

For `CNc1oc(-c2ccc(F)cc2)nc1C#N`, which Potency [1] is on record?
The Potency was “inactive”.

And the Potency [2]?
The Potency was “inactive”.

Which results are given for `COc1ccc(S(=O)(=O)N2CCN(S(=O)(=O)c3ccc(OC)cc3)CC2)cc1`?
Potency [1]: inactive; Potency [2]: inactive

Which Potency [1] does the source give for `COc1ccc(Br)cc1S(=O)(=O)N1CCN(S(=O)(=O)c2ccc3c(c2)OCCO3)CC1` here?
Its Potency is “inactive”.

And the Potency [2]?
The Potency was “inactive”.

Which Potency [1] does the source give for `O=c1c2ccccc2nc2sc(Nc3cccc(N4CCN5CCCCC5C4)c3)nn12` (stereo not drawn) here?
Its Potency is “inactive”.

What about the Potency [2] of the same compound?
Its Potency is “inactive”.

What does the source list for `CC(O)(C(=O)C1CC1(CO)COC1OC(CO)C(O)C(O)C1O)C1C(O)CC2C3CC=C4CC(O)CC(O)C4(C)C3C(O)CC21C` (stereo not drawn)?
Potency [1]: inactive; Potency [2]: inactive

Which results are given for `O=S(=O)(c1ccc2c(c1)OCCO2)N1CCN(S(=O)(=O)c2cccc3cccnc23)CC1`?
Potency [1]: inactive; Potency [2]: inactive

`Clc1cccc(-c2ccc3ncnc(NCc4cccs4)c3c2)c1` was tested. Which Potency [1] did it give?
Its Potency is “inactive”.

What about the Potency [2] of the same compound?
Its Potency is “inactive”.
